# The whole screen tested about 320,000 compounds, of which about 2,100 (0.66%) were called active. Another 53% or so got no clear call; they are omitted. Calls follow the shape of the dose curve; as a rule, active = well fitted inhibition curve with a large enough effect in the signal ratio, with a control signal flat (not every such curve was filed as active); inconclusive = small, poorly fitted or top-dose-only effect, or effect the other way, or a change in a side signal; inactive = flat fitted curve, though single readings scatter; the % refers to the signal ratio. What follows is part of a selection rich in actives, with near analogues and random picks from the rest.
# Experiment: qHTS Assay for Lipid Storage Modulators in Drosophila S3 Cells;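 as to cell number change: cells counted by Cell Tracker Red CMTPX staining in the red channel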; as to lipid storage change, negative = inhibition: % is scaled to controls: 0 for no effect and ±100 for the full control effect
# Conditions: BODIPY lipid droplet fluorescence, 18-24 h, cells fed with added oleic acid; cell number change: measured here: cell count max response; series mostly up to 46.1 µM
# Method in brief: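 Drosophila S3 cells loaded with oleic acid (400 uM, as added) and compounds at several concentrations; lipid droplets imaged by 488-nm laser-scanning cytometry, 500–530 nm intensity and object ratio to cell channel. Percent activity normalized to 20 uM Triacsin C.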
# Potency is read from the fitted curve at half-maximal effect.
SMILES,Potency,cell number change,"lipid storage change, negative = inhibition"
CCc1nc(NC(=O)c2sc(C)nc2C)sc1C(=O)OC,inactive,-8.97%,
Cc1cc(NS(=O)(=O)c2ccc(NC(=O)CN3C(=O)c4ccccc4C3=O)cc2)nc(C)n1,inactive,,
CC(Sc1ccccc1)C(=O)N1CCN(S(=O)(=O)c2cccc(Br)c2)CC1 (centres undefined),inactive,,
O=S(=O)(CCc1nc2ccccc2s1)c1ccc(Cl)cc1,inactive,17.6%,
NC(=O)CNC(=O)c1cccc(Cl)c1,inactive,1.9%,
O=C(O)CCC(=O)Nc1ccc(S(=O)(=O)c2ccc(NC(=O)CCC(=O)O)cc2)cc1,inactive,14.2%,
Cc1ccc(NC(=O)c2ccco2)c(NC(=O)c2ccccc2)c1,inactive,11.5%,
CCCCc1c(O)nc(SCC(=O)Nc2cccc3ccccc23)n(-c2ccccc2OC)c1=O,20.6 µM (active),14.5%,
O=C1Nc2ccc(Cl)cc2C12OCCCO2,inactive,13.2%,
O=C(N/N=C/c1ccc2ccccc2c1)c1ccc(COc2ccc3c(c2)CCC3)o1,inactive,-8.3%,
CCOC(=O)c1sc2nc(CSc3nc4ccccc4n3CC)[nH]c(=O)c2c1C,inactive,-16.4%,
CCCOc1ccc(Br)cc1CSC(=N)N,18.4 µM (active),-27.5%,
CC(=O)NC1(C(F)(F)F)C(=O)Nc2c1c(=O)n(C)c(=O)n2C (centres undefined),inactive,-13.1%,
Cc1nc2oc3ccc(F)cc3c(=O)c2cc1C(=O)O,inactive,9.45%,
CCOC(=O)c1ccccc1NC(=O)C1CCCO1 (centres undefined),inactive,2.7%,
Cn1ccs/c1=N\S(=O)(=O)c1ccc(Br)cc1,inactive,,
O=C(Cn1nc(Cc2cccnc2)c2ccccc2c1=O)Nc1cccnc1Cl,inactive,1.33%,
CC(=O)NCCc1nc2ccccc2n1CCOc1ccccc1,inactive,18.1%,
COc1cc(C(C)=O)ccc1COc1ccc(C(=O)OC(C)C(=O)NC(N)=O)cc1OC (centres undefined),inactive,7.94%,
O=C1/C(=C\c2ccco2)CCC/C1=C\c1ccco1,20.6 µM (active),-21.3%,
CC(C)(C)CC(=O)Nc1nn[nH]n1,inactive,-2.51%,

SMILES,Potency,cell number change,"lipid storage change, negative = inhibition"
COc1cccc(C(=O)NCCS(=O)(=O)NCCc2ccc(OC)c(OC)c2)c1,inactive,,
COc1ccc(CNc2nc3ccccc3n2C)c(OC)c1,inactive,-4.3%,
COc1ccccc1-c1nc(S(=O)(=O)c2ccccc2)c(N2CCCCC2)o1,4.11 µM (active),-11.8%,
C/C(=N\NC(=O)NC1CCCCC1)c1ccc(Cl)s1,inactive,-11.8%,
CCc1cccc(CC)c1-n1c(SCC(=O)N2CCc3ccccc3C2)nnc1-c1cccnc1,16.4 µM (active),1.33%,
O=C1NC2c3ccccc3CC2O1 (centres undefined),inactive,17.5%,
CCc1ccc(NC(=S)N2CCC(NC(=O)c3ccccc3OC)CC2)cc1,inactive,12.5%,
Cc1ccc(-c2csc(NC(=O)CN3CCC(C(N)=O)CC3)n2)cc1,inactive,-18.5%,
CC1CN(Cc2cc(=O)oc3cc(O)c(Cl)cc23)CC(C)O1 (centres undefined),1.64 µM (active),-11.3%,
Cc1ccccc1NS(=O)(=O)c1ccc(C(=O)N2CCCCCC2)cc1,inactive,4.54%,
COCCNCc1ccccc1,18.4 µM (active),-17.8%,
CC(=O)Nc1ccc(OCC(=O)N2CCC(Cc3ccccc3)CC2)cc1,inactive,-1.18%,
COc1ccc(NC2CCCN(C(=O)CSc3ccncc3)C2)cc1 (centres undefined),0.231 µM (active),-29%,
Cc1ccccc1CNS(=O)(=O)c1c(C)[nH]c(C)c1C(=O)N1CCCCC1,inactive,-3.58%,
CC(=O)c1ccc(N2CCN(S(=O)(=O)c3ccc(-c4cc(C)no4)s3)CC2)cc1,inactive,,
CCCc1nc(NCCO)c(C#N)c2c1CCCC2,inactive,7.48%,
C/C(CC(=O)Nc1cccc(Cl)c1C)=N\NC(=O)Cc1csc(N)n1,inactive,22%,
Cc1ccc(N2C(=O)N3[C@H](c4cccc(C)c4)[C@@H]4C(=O)N(Cc5ccccc5)C(=O)[C@@H]4[C@]3(C)C2=O)cc1,inactive,-18.1%,
COc1ccc(N2C(=O)CC(Sc3nc(C)cc(C)n3)C2=O)cc1OC (centres undefined),inactive,22%,
COc1cc(OC)c(OC)cc1/C=N/n1c(C)nc2ccccc2c1=O,inactive,16.2%,
CN(Cc1c(C(=O)N/N=C/c2ccc(O)cc2)nnn1-c1nonc1N)c1ccccc1,inactive,-9.24%,

SMILES,Potency,cell number change,"lipid storage change, negative = inhibition"
CCOc1ccc(Cc2c(Cl)nc(N)nc2Cl)cc1,inactive,,
Nc1ncc(Br)cc1S(=O)(=O)NC1CCCCC1,inactive,6.11%,
COc1ccc(C(=O)Nc2ccc(NC(C)=O)cc2)cc1S(=O)(=O)N1CCCCC1C (centres undefined),inactive,-5.58%,
O=C(NCc1ccncc1)C1CCN(S(=O)(=O)c2ccc(F)cc2)CC1,inactive,1.32%,
CCc1c(C(=O)Nc2ccccc2)c(C)[nH]c(=S)c1C#N,inactive,16.5%,
Cc1c(CC(=O)O)c(=O)oc2cc3c(cc12)CCC(C)(C)O3,inactive,4.46%,
COc1ccccc1CNN,inactive,-17.3%,
O=C(COC(=O)C1COc2ccccc2O1)Nc1cccc(Cl)c1 (centres undefined),inactive,-13.4%,
CCOC(=O)CCn1cc(F)c(=O)n(Cc2ccccc2)c1=O,inactive,12.1%,
C(=N\Nc1ccc(-n2ccnc2)nn1)/c1ccccc1,inactive,,
COc1ccccc1CNC(=O)CN(C)S(=O)(=O)c1ccc2c(c1)c(=O)n(C)c(=O)n2C,9.2 µM (active),,
CCN(CC)C1CCS(=O)(=O)C1 (centres undefined),inactive,22.1%,
N=c1c(C(=O)NCCN2CCOCC2)cc2c(=O)n3ccccc3nc2n1CCCN1CCOCC1,7.31 µM (active),8.12%,
CC(=O)NCCC(=O)Nc1nc(-c2ccccc2Cl)cs1,inactive,,
Cn1c(=O)c(C(=O)NCc2ccccc2)c(O)c2ccccc21,inactive,,
Fc1ccc(CN2CCN(C(c3ccccc3)c3ccccc3)CC2)cc1,16.4 µM (active),-21.3%,
C/C(=N/NC(=O)CN(c1ccccc1)S(=O)(=O)c1ccccc1)c1ccccc1O,inactive,19.6%,
O=[N+]([O-])c1ccc(CN2CCCCCC2)s1,inactive,-8.81%,
CCCCn1c(N)c(N(CC)C(=O)c2ccccc2F)c(=O)[nH]c1=O,8.2 µM (active),6.41%,
CN(C)S(=O)(=O)Nc1ccc(Br)cc1F,23.1 µM (active),-21.1%,
CCCSc1nnc(NC(=O)CSc2nc3[nH]c(=O)cc(O)c3s2)s1,inactive,-1.41%,

SMILES,Potency,cell number change,"lipid storage change, negative = inhibition"
CCOC(=O)c1cc(CC)sc1NC(=O)CN1CCN(C(=O)C2CCCO2)CC1 (centres undefined),inactive,-6.11%,
Cc1ccccc1NC(=S)C1=C(O)c2sccc2N(C)S1(=O)=O,inactive,,
CCNS(=O)(=O)c1ccc(C(=O)OCc2cc(=O)oc3cc(OC)ccc23)cc1,inactive,12.6%,
CC1(C)CC(=O)C(CC(=O)NC(=O)NCc2ccccc2)=C(O)C1,inactive,9.3%,
Nc1cccnc1Sc1cccc(Cl)c1,inactive,-17.5%,
CC(=O)c1ccc(OCCCC(=O)Nc2cccc(S(=O)(=O)N3CCCCC3)c2)cc1,inactive,-10.4%,
COc1ccc([N+](=O)[O-])cc1NC(=O)CSc1nc(C)c(C)c(C)n1,inactive,1.59%,
N#C/C(=C\c1ccc([N+](=O)[O-])o1)c1nc2ccccc2[nH]1,4.11 µM (active),-21.1%,
O=C(NCCS(=O)(=O)N1CCN(c2ccccc2)CC1)c1ccc(Br)o1,,,10.4% [at 0.0737 µM] (inactive)
CCOc1ccc(-c2noc(-c3cccnc3)n2)cc1OCC,inactive,2.29%,
CCOC(=O)c1c(C)[nH]c(NC(=O)Nc2ccc(NC(C)=O)cc2)c1C,inactive,22.7%,
CC(C)[C@H](N)c1cn([C@@H](CC(N)=O)C(=O)N2CCNCC2)nn1,inactive,10%,
Cn1c2c(c(=O)n(C)c1=O)C(NC(=O)c1cccs1)(C(F)(F)F)C(=O)N2 (centres undefined),inactive,-6.48%,
O=C(NC1CCN(S(=O)(=O)c2ccc(F)cc2)CC1)C1CCCCC1,5.17 µM (active),-18.1%,
COc1cccc(-c2cc(C(=O)NCC3CCCO3)c3cc(Br)cc(C)c3n2)c1 (centres undefined),inactive,-7.43%,
COc1ccc(/C(O)=C2/C(=O)C(=O)N(CCN(C)C)C2c2ccccc2)cc1Cl (centres undefined),inactive,-4.09%,
O=C(Cn1cc([N+](=O)[O-])cn1)Nc1nc2ccccc2s1,inactive,,
CCc1noc(C)c1C(=O)Nc1cccc2ncccc12,2.31 µM (active),-8.65%,
N/C(=N/O)c1nc(N2CCCC2)nc(N2CCCC2)n1,inactive,6.44%,
CCCNC(=O)c1cccc(Br)c1,inactive,,
COC(=O)C1=C(C)N(C)C(=O)NC1c1ccccc1 (centres undefined),29.1 µM (active),-9.2%,

# From PubChem BioAssay AID2685 (National Center for Advancing Translational Sciences (NCATS), 2010)
